Results: PubChem BioAssay (NCATS)
Results filed as inconclusive are left out. A call without a number means that no potency is given here. The source made the active and inactive calls. Calls follow the shape of the dose curve; as a rule, active = well fitted curve in the direction sought with a large enough effect; inconclusive = small, poorly fitted or top-dose-only effect, or another doubt; inactive = no such curve, though single readings can be large; an effect the other way counts as inactive or inconclusive.

Assays:
[1] = target: Aldehyde dehydrogenase, mitochondrial (Homo sapiens) (UniProt P05091); assay: qHTS for Inhibitors of the Aldehyde Dehydrogenase Family (ALDH2) Primary screen (AID 2061308); also: nearly all actives have a fitted effect of over 55% in size
[2] = target: Retinaldehyde dehydrogenase 3 (Homo sapiens) (UniProt P47895); assay: qHTS for Inhibitors of the Aldehyde Dehydrogenase Family (ALDH1A3) Primary screen (AID 2061315)

Question: For `O=c1c2ccc(F)cc2nc2sc(Nc3ccc4c(c3)CCC4)nn12`, which Potency [1] is on record?
Answer: inactive

Question: What about the Potency [2] of the same compound?
Answer: inactive

Question: Which results are given for `CC(C)N1CCc2c(sc(NC(=O)C(F)F)c2-c2nc3ccccc3s2)C1`?
Answer: Potency [1]: inactive; Potency [2]: inactive

Question: For `N#Cc1nc(Nc2cc(F)cc(F)c2)c2ncn(CCO)c2n1`, which Potency [1] is on record?
Answer: inactive

Question: And the Potency [2]?
Answer: inactive

Question: Which results are given for `FC(F)(F)c1cc(-c2ccc(CNc3nc(C4CCCC4)nc4ccccc34)cc2)ccn1`?
Answer: Potency [1]: inactive; Potency [2]: inactive

Question: What does the source list for `Cc1cnc(NC(=O)c2cc(S(=O)(=O)N(C)C)ccc2N2CCCC2)s1`?
Answer: Potency [1]: inactive; Potency [2]: inactive

Question: `CC(=O)NC(c1ccco1)c1cc(F)c2cccnc2c1O` (stereo unspecified) was tested. Which Potency [1] did it give?
Answer: inactive

Question: What about the Potency [2] of the same compound?
Answer: inactive

Question: With `CC(C)=CCCC1(C)C2CCC1(C)C(O)C2` (stereo unspecified) as the compound, how does the Potency [1] read?
Answer: inactive

Question: What about the Potency [2] of the same compound?
Answer: inactive

Question: Which results are given for `CCCCNc1nc(C)nc2c1nc(-c1ccccc1)n2CCCN(C)C`?
Answer: Potency [1]: inactive; Potency [2]: inactive

Question: With `COc1cc(O)c(C(CC(=O)N2CC(C)OC(C)C2)c2ccc3c(c2)OCO3)c(OC)c1` (stereo unspecified) as the compound, how does the Potency [1] read?
Answer: inactive

Question: What about the Potency [2] of the same compound?
Answer: inactive

Question: Which results are given for `Cc1cn([C@H]2C[C@H](N[S+](=O)([O-])Cc3cccc([N+](=O)[O-])c3)[C@@H](CO)O2)c(=O)[nH]c1=O`?
Answer: Potency [1]: inactive; Potency [2]: inactive

Question: For `C=C1CCC2C(C)(C(=O)OC)CCCC2(C)C1CCC1=CCOC1=O` (stereo unspecified), which Potency [1] is on record?
Answer: inactive

Question: What about the Potency [2] of the same compound?
Answer: inactive

Question: Which Potency [1] does the source give for `CCCn1c(C)nc2c(NCCCCN3CCCC3)nc(C)nc21` here?
Answer: inactive

Question: And the Potency [2]?
Answer: inactive

Question: Which Potency [1] does the source give for `Cc1ccnc(NC(=S)N[C@H]2CCN(c3cccc(C(F)(F)F)c3)C2)c1` here?
Answer: inactive

Question: And the Potency [2]?
Answer: inactive

Question: How did the Potency [1] turn out when `O=[S+]([O-])(Nc1ccc(N2CCNCC2)cc1)c1ccc(NCc2ccc(Cl)cc2O)cc1` was run?
Answer: inactive

Question: And the Potency [2]?
Answer: inactive

Question: With `CCCn1c(C)nc2c(NCCN3CCOCC3)nc(C)nc21` as the compound, how does the Potency [1] read?
Answer: inactive

Question: What about the Potency [2] of the same compound?
Answer: inactive

Question: Which results are given for `Cc1cnc(-c2ccccc2C(C)C)nc1NC(C)c1ccc(-c2cccnc2)cc1` (stereo unspecified)?
Answer: Potency [1]: inactive; Potency [2]: inactive

Question: How did the Potency [1] turn out when `N#Cc1nc(Nc2cccc3ccccc23)nc(NC2CCCC2)n1` was run?
Answer: inactive

Question: What about the Potency [2] of the same compound?
Answer: inactive

Question: How did the Potency [1] turn out when `Cc1ccc(NS(=O)(=O)c2ccc3c(c2)N(C)C(=O)CO3)cc1C` was run?
Answer: inactive

Question: And the Potency [2]?
Answer: inactive

Question: Which Potency [1] does the source give for `O=C(OCC#CCSc1nnc(-c2ccccc2Cl)o1)c1ccc(F)cc1` here?
Answer: inactive

Question: And the Potency [2]?
Answer: inactive

Question: How did the Potency [1] turn out when `COC(=O)C1CCc2sc(NC(=O)Cc3ccccc3)c(C(=O)Nc3ccc(Cl)cc3)c21` (stereo unspecified) was run?
Answer: inactive

Question: And the Potency [2]?
Answer: inactive

Question: `Oc1ccc(/C=C/c2ccccc2F)c2cccnc12` was tested. Which Potency [1] did it give?
Answer: inactive

Question: What about the Potency [2] of the same compound?
Answer: inactive

Question: How did the Potency [1] turn out when `Cn1c(SCC(=O)c2cc3ccccc3o2)nnc1-c1ccccc1` was run?
Answer: inactive

Question: What about the Potency [2] of the same compound?
Answer: inactive

Question: For `COc1cccc(CNc2ncnc3ccc(-c4c(C)noc4C)cc23)c1`, which Potency [1] is on record?
Answer: inactive

Question: What about the Potency [2] of the same compound?
Answer: inactive

Question: For `CCOc1ccc(CCNC(=O)c2cc3sccc3n2Cc2ccc(Cl)c(F)c2)cc1OCC`, which Potency [1] is on record?
Answer: inactive

Question: What about the Potency [2] of the same compound?
Answer: inactive

Question: With `C=CCNc1oc(-c2cccnc2)nc1C#N` as the compound, how does the Potency [1] read?
Answer: inactive

Question: And the Potency [2]?
Answer: inactive

Question: For `Cc1nc(NC2CCCCC2)c2nc(-c3ccccc3)n(CCCN3CCCCC3C)c2n1` (stereo unspecified), which Potency [1] is on record?
Answer: inactive

Question: And the Potency [2]?
Answer: inactive

Question: For `Cc1ccc(NS(=O)(=O)c2cc3c(cc2N2CCCCC2)NC(=O)CC3)cc1C`, which Potency [1] is on record?
Answer: inactive

Question: What about the Potency [2] of the same compound?
Answer: inactive

Question: Which Potency [1] does the source give for `N#Cc1nc(Nc2cccc(Cl)c2)c2ncn(C3CCCC3)c2n1` here?
Answer: inactive

Question: And the Potency [2]?
Answer: inactive

Question: Which results are given for `CCc1ccccc1C(=O)N1CCc2cc(-c3nc(NC(=O)Cc4ccc5c(c4)OCO5)sc3C)ccc21`?
Answer: Potency [1]: inactive; Potency [2]: inactive

Question: What does the source list for `Cc1cc(NS(=O)(=O)c2ccc(NC(=O)Cc3ccccc3)cc2)no1`?
Answer: Potency [1]: inactive; Potency [2]: inactive

Question: Which Potency [1] does the source give for `Cc1c(P(=S)(c2ccccc2)c2ccccc2)c2ccccc2n1C(=O)NCc1ccc(F)cc1` here?
Answer: inactive

Question: What about the Potency [2] of the same compound?
Answer: inactive

Question: Which results are given for `FC(F)(F)c1ccc(-c2nc(NCc3ccc(-c4ccnc(C(F)(F)F)c4)cc3)c3ccccc3n2)cc1`?
Answer: Potency [1]: inactive; Potency [2]: inactive

Question: With `COc1c2c(c(C)c3c1C(=O)OC3)OC1(C)CC(O)C3(O)C(C)(C)OC(=O)CCC3(C)C1C2` (stereo unspecified) as the compound, how does the Potency [1] read?
Answer: inactive

Question: And the Potency [2]?
Answer: inactive

Question: `CC[C@@H]1C(=O)O[C@]23C=C[C@@H]4C(C(=O)OC)=CO[C@H](O[C@@H]12)[C@@H]43` was tested. Which Potency [1] did it give?
Answer: inactive

Question: What about the Potency [2] of the same compound?
Answer: inactive

Question: Which results are given for `Cc1ccc(NS(=O)(=O)c2cc3c(cc2Br)NC(=O)CO3)cc1C`?
Answer: Potency [1]: inactive; Potency [2]: inactive

Question: With `CCCc1cc(C)n(C)c(=O)c1CN(C)C(=O)c1cc(-c2ccc(N3CCN(C(C)C)CC3)nc2)cc2c1cnn2C(C)C` as the compound, how does the Potency [1] read?
Answer: inactive

Question: What about the Potency [2] of the same compound?
Answer: inactive

Question: `COC(=O)N[C@H](C(=O)N1[C@@H]2CC[C@@H](C2)[C@H]1c1nc2ccc(-c3ccc4c(c3)C(F)(F)c3cc(-c5cnc([C@@H]6CCC7(CC7)N6C(=O)[C@@H](NC(=O)OC)C(C)C)[nH]5)ccc3-4)cc2[nH]1)C(C)C` was tested. Which Potency [1] did it give?
Answer: inactive

Question: And the Potency [2]?
Answer: inactive

Question: `O=C1CCCC2=C1C(c1ccncc1)N=C(Nc1nc3ccccc3o1)N2` (stereo unspecified) was tested. Which Potency [1] did it give?
Answer: inactive

Question: And the Potency [2]?
Answer: inactive
